Compound activity deposited in PubChem BioAssay by National Center for Advancing Translational Sciences (NCATS).
mIDH1 inhibitor – human IDH1 R132H inhibition | IDH1-R132H enzyme, NADPH consumption, diaphorase/resazurin fluorescence | Potency, µM (titrated, usually from 76.6 µM), without a hit: at the top dose activity change, negative = inhibition, most hits filed as inhibitors | 0.093% of 390,000 active | AID 602179; further: nearly all actives have a fitted effect of over 65% in size
Target sequence (O75874 whole entry R132H, stated change not applied): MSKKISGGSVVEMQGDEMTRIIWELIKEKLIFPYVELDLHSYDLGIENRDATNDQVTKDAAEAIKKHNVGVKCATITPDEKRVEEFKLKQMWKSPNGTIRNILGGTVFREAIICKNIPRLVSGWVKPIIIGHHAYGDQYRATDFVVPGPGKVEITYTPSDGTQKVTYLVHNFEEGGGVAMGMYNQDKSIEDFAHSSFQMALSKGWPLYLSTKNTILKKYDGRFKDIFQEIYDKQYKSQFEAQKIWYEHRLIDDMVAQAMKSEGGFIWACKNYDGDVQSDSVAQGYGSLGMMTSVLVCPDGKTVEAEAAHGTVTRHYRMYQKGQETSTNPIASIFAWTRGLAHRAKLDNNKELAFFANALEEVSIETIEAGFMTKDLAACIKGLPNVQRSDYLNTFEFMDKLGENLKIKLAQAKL
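IDH1-R132H (0.5 ug/mL dispensed) in pH 7.5 Tris buffer was preincubated 30 min with compound, then given a substrate mix of 0.016 mM NADPH and 2 mM alpha-KG for 80 min at room temperature; remaining NADPH was read by diaphorase/resazurin fluorescence.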
GLS inhibitor – blocks human kidney-isoform glutaminase activity. O94925. GLS enzymatic activity, qHTS titration. Potency, µM (series often up to 45.5 µM), without a hit: top-dose activity change, negative = inhibition, hits mostly inhibitors. 0.21% of 410,000 active
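Enzyme dispensed in phosphate buffer (45 mM, pH 8.2, 0.02% Tween-20), compounds pinned in, then 1 mM L-glutamine solution and the glutamate oxidase–HRP–Amplex Red mix added; fluorescence read immediately and again after 30 min at room temperature.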
Tb PGK inh – blocks T. brucei phosphoglycerate kinase; AID 602233; P07378; 0.043% of 380,000 active; Potency, µM (doses to about 57.5 µM), for inactives: at the highest dose activity change, negative = inhibition, usual class: inhibitors; PGK/GAPDH coupled, Kinase-Glo luminescence, 60 min; further: nearly all actives have a fitted effect of over 60% in size
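Recombinant glycosomal PGK reaction used 1,3-bisphosphoglycerate generated in-well by GAPDH (100nM final) in 100mM TEA pH 7.6, 5mM MgCl2, 0.01% Tween-20. After 60 minutes at room temperature, ATP was read by Kinase-Glo Plus luminescence end-point.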
Pin1 inhibitor – blocks the human prolyl isomerase Pin1; Q13526; Pin1 FP peptide displacement, HiFluor488, 10 min; Potency, µM (highest dose often 115 µM), for inactives: top-dose activity, negative = inhibition, most hits filed as inhibitors; 0.009% of 390,000 active; active means well fitted inhibition curve with a large enough effect in the polarisation, with a control signal flat, not every such curve was filed as active; inconclusive means small, poorly fitted or top-dose-only effect, or effect the other way, or a change in a side signal; inactive means no such curve, though single readings can be large or run the other way; the % refers to the polarisation
Target sequence (Q13526 whole entry, looked up): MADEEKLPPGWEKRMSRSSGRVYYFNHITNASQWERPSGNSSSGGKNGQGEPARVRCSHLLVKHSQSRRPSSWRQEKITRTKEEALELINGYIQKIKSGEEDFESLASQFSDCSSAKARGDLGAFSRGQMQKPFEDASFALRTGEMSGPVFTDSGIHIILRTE
* = called active by the depositor; i = inactive; u = inconclusive; x = no result given; ! = repeats disagree; [ ] = another dose, or the depositor's remark. The list is not random: actives were taken first. Their share in the collection is about 0.33%. Unless noted, the call rests on the fitted dose curve; in most records, active means well fitted curve in the direction sought with a large enough effect; inconclusive means small, poorly fitted or top-dose-only effect, or another doubt; inactive means no such curve, though single readings can be large; an effect the other way counts as inactive or inconclusive. On the % scale 0 is the no-effect control and ±100 the full control effect; potency means the concentration at half of the fitted maximal effect.

SMILES	mIDH1 inhibitor	GLS inhibitor	Tb PGK inh	Pin1 inhibitor
O=P(Cc1ccccc1)(c1ccccc1)c1ccccc1	4%	0%	-1%	-3%
CCOc1cc(/C=C2\CN(CC)C/C(=C\c3ccc(O)c(OCC)c3)C2=O)ccc1O	2%	13µM*	12%	4%
O=C(O)c1ccc2c(c1)C(=O)/C(=C\c1ccco1)C2=O	0%	11µM*	u	x
CC(c1ccc(F)cc1)n1c(-c2ccc3ccccc3n2)n[nH]c1=S (stereo not given)	3%	13µM*	-3%	2%
Cn1ncc(S(=O)(=O)Cc2ccccc2)c(Cl)c1=O	16%	11µM*	0%	1%
CC1(C)S[C@@H]2[C@H](NC(=O)C(C(=O)O)c3ccccc3)C(=O)N2[C@H]1C(=O)O (stereo not given in full)	-8%	-27%	-8%	2%
Cc1cc(N/N=C/c2ccc(O)cc2O)nc(-c2ccccc2O)n1	40µM*	2%	i	-7%
CN(C)Cc1cc(C(C)(C)C)cc(C(C)(C)C)c1O	-2%	-2%	3%	-1%
Cc1cc(=O)[nH]c(N/N=C/c2ccc(O)c(O)c2)n1	1%	13µM*	5%	1%
COc1ccc(Cl)cc1N(C(=O)c1ccco1)C(C(=O)NC1CCCC1)c1ccco1 (stereo not given)	-9%	15%	i	-8%
CCc1ccc(NCc2cc3cc4c(cc3n(CC(=O)Nc3ccccc3OC)c2=O)OCCO4)cc1	0%	-32%	0%	1%
CC(=O)SC1CC(=O)N(c2c(C)cccc2C)C1=O (stereo not given)	2%	-4%	-2%	-8%
O=c1c2ccccc2cnn1-c1nc2ccccc2[nH]1	15%	-2%	10µM*	-2%
COc1cc(O)c(C(C)=O)c(CC(=O)O)c1	-7%	10µM*	16µM*	x
Oc1ccc(/C=N/Nc2nccnc2Cl)cc1	7%	25%	11µM*	4%
O=C(O)c1ccc(N2C(=O)c3[nH]nc(-c4ccccc4)c3C2c2ccccc2)cc1 (stereo not given)	-9%	u	i	-1%
COc1cc(C(C[N+](=O)[O-])c2c(C)cc3ccccn23)ccc1O (stereo not given)	-14%	7.9µM*	10%	17%
CC(CS(=O)(=O)c1ccc2c(c1)NC(=O)CS2)C(=O)NCc1ccccc1Cl (stereo not given)	-7%	11µM*	7.9µM*	u
Cc1cc2c(s1)c1cnn(Cc3c(F)ccc(Cl)c3F)c(=O)c1n2C	x	x	x	1%
CC1(C)CCCN(C(=O)c2coc(=O)c(Br)c2)C1	0%	10µM*	6.3µM*	x
Cc1onc(-c2ccccc2Cl)c1C(=O)N[C@H]1C(=O)N2[C@H]1SC(C)(C)[C@H]2C(=O)O	x	-22%[20 µM]	x	x
COc1ccc(-c2nc3ccc(Cl)cc3c(=O)n2Cc2ccccc2)cc1COc1ccc(NC(C)=O)cc1	x	x	x	-4%
CSc1ccc(/C=N/Nc2nc(C)cc(=O)[nH]2)cc1	3%	-6%	4%	-1%
CC(=O)Nc1ccc2sn(-c3ccccc3)c(=O)c2c1	2%	6.3µM*	-6%	x
O=S(=O)(O)c1cccc2c(N=Nc3ccc(O)c4ncccc34)cccc12	3%	8.9µM*	u	x
SMILES	mIDH1 inhibitor	GLS inhibitor	Tb PGK inh	Pin1 inhibitor
COc1cc(/C=N/NC(=O)c2cc(O)cc(O)c2)ccc1OC(=O)c1ccccc1	-25%	13µM*	13µM*	u
COc1ccc(C(C(=O)NC2CCCCC2)N(C(=O)Cc2c[nH]c3ccccc23)c2ccccc2C)cc1OC (stereo not given)	-1%	2%	-5%	27%
Cc1cc2c(s1)c1cnn(Cc3ccc(S(C)(=O)=O)cc3)c(=O)c1n2C	x	x	x	9%
COc1cc(/C=C/[N+](=O)[O-])ccc1OCc1cccc(C(=O)O)c1	10%	18%	u	28µM*
COc1ccc(C2Nc3ccccc3C(=O)N2Cc2cccc(Cl)c2)cc1COc1ccc(NC(C)=O)cc1 (stereo not given)	x	x	x	1%
CNC(=O)c1cc(Nc2nnc(-c3ccc(O)cc3)c3ccccc23)ccc1OC	2%	11µM*	3%	u
CC(=O)OCC(=O)[C@@]1(O)[C@H](C)C[C@H]2C3C[C@H](F)C4=CC(=O)C=CC4(C)C3[C@@H](O)CC21C (stereo not given in full)	x	-1%	x	x
CSc1ccc(NC(N)=S)cc1	-3%	-2%	1%	-1%
Nc1ccc(/C=C/c2ccc(N)cc2S(=O)(=O)O)c(S(=O)(=O)O)c1	x	11µM*	x	x
COCCN=c1scc(-c2ccco2)n1/N=C/c1ccc(O)c(O)c1O	10%	0%	-25%	u
CC(=O)Oc1cccc2c1C(=O)c1c(OC(C)=O)cc(C(=O)O)cc1C2=O	u	16%	0%	u
C=C(C)C(=O)Oc1ccc(N=Nc2ccc(C)cc2)ccc1=O	4%	u	2.8µM*	x
O=C1CCSC2(C(=O)N(Cc3ccccc3)c3ccccc32)N1c1ccccc1 (stereo not given)	u	-9%	i	u
O=c1c2cc(F)ccc2sn1-c1ccc(F)cc1	-5%	10µM*	2%	-11%
OCCN(CCO)c1ccc2ccccc2c1	-8%	30%	-4%	-8%
Nc1ccc(O)c([N+](=O)[O-])c1	-2%	40µM*!	-3%	-1%
O=C(COC(=O)c1cc(NS(=O)(=O)c2cccs2)ccc1O)Nc1cc(Cl)ccc1Cl	-1%	9%	-5%	12%
COc1ccc(C2Nc3ccccc3C(=O)N2Cc2ccccc2)cc1OCc1ccc(NC(C)=O)cc1 (stereo not given)	x	x	x	24%
Cc1ccc(NC(=O)CC(=O)Nc2ccc(C)c(C)c2)cc1C	-6%	-3%	-9%	20%
CC(=O)Oc1cc(C(=O)OCC(=O)N2CCc3ccccc3C2)cc(OC(C)=O)c1OC(C)=O	0%	6.3µM*	u	-18%
CCOC(=O)c1sc(=NC(=O)c2c(F)cccc2F)n(C)c1C	4%	18µM*	-5%	-3%
COc1cccc(C2c3c(ncn(-c4ccccc4OC)c3=N)Oc3ccc4ccccc4c32)c1 (stereo not given)	x	x	x	1%
COc1cc2c(ccc3cc(OC)c(OC)c(O)c32)cc1O	-2%	7.9µM*	11µM*	u
C/C(=N\NC(=S)Nc1ccccc1C)c1ccc(O)cc1	0%	10µM*	8%	1%
CC(=O)NC1C(=O)N(CCN2CCOCC2)c2ccc(F)cc21 (stereo not given)	u	-23%	x	-6%
O=C1CCCC2=C1C(c1ccco1)Nc1ccc3ccccc3c12 (stereo not given)	10%	11µM*	u	x
O=c1oc2ccccc2c2oc3cc(O)c(O)cc3c12	-1%	2.8µM*	-8%	u
O=C1NC(=S)S/C1=C\c1ccc(SCc2ccco2)o1	-6%	11µM*	14µM*	u
CC(=O)NC1C(=O)N(CCN2CCOCC2)c2ccc(C)cc21 (stereo not given)	u	u	20µM*	50µM*
